Measurements published in PubChem BioAssay AID489025 (Southern Research Specialized Biocontainment Screening …, 2010).
Screen size: about 2,300 compounds; about 790 (34%) were called active. The rule behind the calls is not given here. Some of the results follow. Measured potencies and affinities stand elsewhere.

test: THP-1 cell cytotoxicity, dose response, cytotoxicity control for non-replicating M. tuberculosis project (AID 489025); settings: THP-1 cell viability; series mostly up to 40 µM

| SMILES | outcome |
| --- | --- |
| CSC1=N/C(=C\c2ccc3c(c2)OCO3)C(=O)S1 | inactive |
| COc1ccc2c(c1)sc(=N)n2C | inactive |
| Cc1ccc(NC(=O)C2COc3ccccc3O2)nc1 (stereo not drawn) | inactive |
| COc1ccc(C(=O)Nc2nnc(C3=COCCO3)o2)cc1 | inactive |
| O=C(Nc1nnc(C2=COCCO2)o1)c1ccc(F)cc1 | inactive |
| CCCn1c(CNc2ccccc2O)nc2ccccc21 | inactive |
| O=c1oc2ccccc2c(Nc2ccccc2O)c1[N+](=O)[O-] | inactive |
| Clc1ccc(OC2CCN(Cc3nc(CC4CC4)no3)CC2)cc1 | inactive |
| CCCCOc1ccc(-c2nnn(C(C)C(=O)OCC)n2)cc1 (stereo not drawn) | inactive |
| CCOC(=O)c1sc(NC(=O)CCN2CC(C)OC(C)C2)c(C(=O)OCC)c1C (stereo not drawn) | inactive |
| CCc1nonc1NC(=O)COc1ccc(Cl)c(C)c1 | inactive |
| Cc1cc(C)cc(OC(=O)CCN2C(=O)c3ccccc3C2=O)c1 | inactive |
| O=C1c2ccccc2C(=O)N1CCOc1ccc(F)cc1 | inactive |
| COc1cccc2cc(C(=O)c3ccc([N+](=O)[O-])cc3)oc12 | inactive |
| O=C(c1ccc([N+](=O)[O-])o1)N1CCN(c2nc3ccc(F)cc3s2)CC1 | inactive |
| C=CC[n+]1ccn(-c2nc3ccccc3nc2[N-]S(=O)(=O)c2cccs2)c1 | inactive |
| CC(=O)CCC1CC(c2ccc(Cl)cc2)=NO1 (stereo not drawn) | inactive |
| CCCCCCNC(=O)c1ccc(Br)o1 | inactive |
| Cc1c(Cl)cccc1NC(=O)C(=O)NNC(=O)c1ccccc1F | inactive |
| CCOC(=O)c1c(NC(=O)COC(=O)c2ccccn2)sc2c1CCC2 | inactive |
| O=C(Nc1nnc(-c2cc(Cl)ccc2Cl)o1)C1=COCCO1 | inactive |
| O=C(CCN1C(=O)S/C(=C\c2ccc(F)cc2)C1=O)Nc1ccc(C(=O)O)c(O)c1 | inactive |
| O=C(NNC(=O)c1ncc(Cl)c(Cl)c1Cl)c1ccc(F)cc1 | inactive |
| CC1CCN(CCOCCSc2ccc(Cl)cc2)CC1 | inactive |
| COc1ccc2cc(C(=O)NCc3ccccc3)c(=O)oc2c1 | inactive |
| O=C(CCC1CCCC1)NCc1ccccn1 | inactive |

| SMILES | outcome |
| --- | --- |
| COc1ccc(NC(=O)COc2ccc3c(c2)CCC3)cc1 | inactive |
| Cc1ccc(C2=N/C(=C\c3cccnc3)C(=O)O2)cc1 | inactive |
| O=C1OC(/C=C/c2ccccc2)=NC/1=C\c1cccnc1 | inactive |
| Cn1c(=O)c(Oc2ccc(Cl)cc2)c(O)c2ccccc21 | inactive |
| C=CCn1c(=O)c(C(=O)Nc2cccnc2)c(O)c2ccccc21 | inactive |
| CCn1c(=O)c(C(=O)Nc2ncccc2C)c(O)c2ccccc21 | inactive |
| Cc1cccnc1NC(=O)c1c(O)c2ccccc2n(C)c1=O | inactive |
| COc1cc(C2C3=C(CC(C)(C)CC3=O)OC(N)=C2[N+](=O)[O-])ccc1O (stereo not drawn) | inactive |
| CCCCOc1ccc(CSCCN)cc1Cl | inactive |
| O=C1N(c2ccc3c(c2)OCCO3)C(c2ccccc2)C1(F)F (stereo not drawn) | inactive |
| NC(=O)COc1ccc2cc(-c3ccc(F)cc3)c(=O)oc2c1 | inactive |
| Cc1n[nH]c(=S)n1/N=C/c1ccc(OCc2ccc(Cl)cc2Cl)cc1 | inactive |
| CN1CCC(O)(c2cccs2)C(C(=O)c2cccs2)C1 (stereo not drawn) | inactive |
| CC1CCN(C(=O)C2COc3ccccc3O2)CC1 (stereo not drawn) | inactive |
| CCCn1c(=O)c(C(=O)N/N=C/c2ccccc2F)c(O)c2ccccc21 | inactive |
| C/C(=N\Nc1nc2ccccc2[nH]1)c1ccc(N2CCOCC2)cc1 | inactive |
| CCCCN(C/C=C/c1ccccc1OC)Cc1ccccc1 | inactive |
| COc1ccc(N2C(=O)CC(Sc3nc4ccccc4s3)C2=O)cc1OC (stereo not drawn) | inactive |
| CCOc1cccc2cc(C(=O)NC(C)c3ccccc3)c(=N)oc12 (stereo not drawn) | inactive |
| O=C(COc1cccc2ccccc12)Nc1ccc(Cl)cc1C(=O)O | inactive |
| O=C(NCc1cccs1)c1cc(-c2ccc(O)cc2)on1 | inactive |
| O=C(OCC(=O)N1CCCCC1)c1cc2ccccc2cc1O | inactive |
| Cc1cccc(NC(=O)CO/N=C/c2ccc3c(c2)OCO3)c1 | inactive |
| O=C(Nc1ncccn1)c1ccc([N+](=O)[O-])o1 | inactive |
| Cc1csc(NC(=O)c2cc([N+](=O)[O-])cc([N+](=O)[O-])c2)n1 | inactive |
| O=C(NCc1cccs1)c1ccc(Br)o1 | inactive |

| SMILES | outcome |
| --- | --- |
| O=C(CN1CCN(c2ccc([N+](=O)[O-])cc2)CC1)Nc1ccccn1 | inactive |
| COc1cccc(COC(=O)c2sc3nc4n(c(=O)c3c2C)CCC4)c1OC | inactive |
| O=C(N/N=C/c1ccc(OC(=O)c2ccco2)cc1)c1ccccn1 | inactive |
| O=C(Nc1ccc(-c2nc3ccccc3c(=O)o2)cc1)c1ccco1 | inactive |
| CC(C)(C)/C(O)=C/c1nc2ccccc2oc1=O | inactive |
| O=C1N/C(=N\c2ccccn2)SC1Cc1ccc(Cl)cc1 (stereo not drawn) | inactive |
| CO/N=C/CC(=O)c1ccc(OC)cc1 | inactive |
| COc1ccc(/C(=N/O)C(C)(C)NO)cc1 | inactive |
| Cc1cc2nc(CSc3ccc(Cl)cc3)cc(=O)n2[nH]1 | inactive |
| CSCCC(=O)N1CCCC(N2CCN(c3cccc(C(F)(F)F)c3)CC2)C1 (stereo not drawn) | inactive |
| CCC(C)c1ccc(OCCn2ccnc2)cc1 (stereo not drawn) | inactive |
| C/C(=C\C(=O)c1ccncc1)Nc1ccccc1O | inactive |
| CCOC(=O)c1ccc(NC(=O)CCSCCc2ccccn2)cc1 | inactive |
| Cc1ccc(OCCCCc2c(C)n[nH]c2C)cc1 | inactive |
| CC1CCc2c(sc3nc(CSc4ncn[nH]4)[nH]c(=O)c23)C1 (stereo not drawn) | inactive |
| CC1CC(C)CN(CCOCCSc2ccc(Cl)cc2)C1 (stereo not drawn) | inactive |
| Cc1cc(Cl)ccc1NNC(=O)c1cccs1 | inactive |
| O=C(c1ccccc1)c1nc[nH]c1C(=O)Nc1ccccc1 | inactive |
| CN(C)CCC(=O)N1c2ccccc2Sc2ccc(Cl)cc21 | inactive |
| O=S1(=O)N=C(N/N=C/C=C/c2ccccc2)c2ccccc21 | inactive |
| COc1ccc(OCc2n[nH]c(=S)o2)cc1 | inactive |
| CCCCn1c(N)c(-c2nc3ccccc3o2)c2c([N+](=O)[O-])nn(CC)c(=O)c21 | inactive |
| CCOCC(=O)Nc1ccc(C)c(Cl)c1 | inactive |
| CSC1=N/C(=C\c2ccc(Br)o2)C(=O)S1 | inactive |
| Cc1ccc(-c2nnc(C)c(N3CCCC3)n2)cc1 | inactive |
| O=C(CN1CCN(c2ccccc2O)CC1)Nc1ccc2c(c1)CCC2 | inactive |
